Assay results published in publication PMC4336329 (PLoS ONE, 2015).
Hit rate of the full screen: of about 310,000 compounds, about 14,000 (4.5%) showed an effect of 50% or more. The effect is printed as a negative number. For the sample, strong results were picked, then their nearest neighbours and some compounds at random.

Each compound was assayed against human ether-à-go-go-related gene (hERG) potassium channel (human, UniProt Q12809) (assay: primary screen, population patch clamp on CHO cells stably expressing hERG; higher = less effect of the substance).
human ether-à-go-go-related gene (hERG) potassium channel, sequence (Q12809 whole entry, looked up): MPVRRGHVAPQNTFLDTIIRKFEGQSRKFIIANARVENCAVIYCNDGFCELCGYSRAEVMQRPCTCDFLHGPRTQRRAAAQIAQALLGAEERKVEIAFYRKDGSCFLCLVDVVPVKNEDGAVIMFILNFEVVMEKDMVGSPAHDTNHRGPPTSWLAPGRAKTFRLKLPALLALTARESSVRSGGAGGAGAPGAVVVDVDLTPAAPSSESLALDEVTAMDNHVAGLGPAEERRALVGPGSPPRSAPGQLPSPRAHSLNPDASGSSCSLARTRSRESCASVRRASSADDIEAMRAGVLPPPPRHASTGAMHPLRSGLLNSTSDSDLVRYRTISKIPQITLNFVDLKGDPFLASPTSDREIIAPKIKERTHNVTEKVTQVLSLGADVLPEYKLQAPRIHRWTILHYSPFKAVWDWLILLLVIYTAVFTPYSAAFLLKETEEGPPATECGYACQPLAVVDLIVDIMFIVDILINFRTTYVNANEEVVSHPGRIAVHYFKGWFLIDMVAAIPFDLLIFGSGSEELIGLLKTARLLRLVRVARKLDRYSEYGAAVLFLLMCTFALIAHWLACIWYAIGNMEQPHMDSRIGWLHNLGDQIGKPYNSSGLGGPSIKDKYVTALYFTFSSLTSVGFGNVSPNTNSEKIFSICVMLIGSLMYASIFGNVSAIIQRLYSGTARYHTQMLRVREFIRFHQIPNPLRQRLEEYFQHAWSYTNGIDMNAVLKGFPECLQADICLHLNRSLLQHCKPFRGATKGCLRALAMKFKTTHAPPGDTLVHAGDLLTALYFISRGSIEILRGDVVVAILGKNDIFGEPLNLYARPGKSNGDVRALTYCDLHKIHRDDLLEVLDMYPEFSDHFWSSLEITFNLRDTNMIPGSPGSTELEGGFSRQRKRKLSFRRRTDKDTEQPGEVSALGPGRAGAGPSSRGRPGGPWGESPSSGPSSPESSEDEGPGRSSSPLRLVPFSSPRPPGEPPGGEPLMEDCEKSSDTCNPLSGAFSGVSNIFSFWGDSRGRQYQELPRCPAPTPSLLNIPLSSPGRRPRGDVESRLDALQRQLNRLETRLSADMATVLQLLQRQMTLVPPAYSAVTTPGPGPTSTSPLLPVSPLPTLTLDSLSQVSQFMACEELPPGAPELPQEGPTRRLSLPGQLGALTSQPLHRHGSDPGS
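Also: peak tail current of the secondary pulse compared with the same well before compound.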

Row | SMILES | hERG current change (%, negative = inhibition) at 10uM [%]
1 | CCN(C(=O)COc1ccc(C(=O)c2ccccc2)cc1)c1ccccc1 | -18.9
2 | COc1cc(/C=N/Nc2nc(Nc3ccccc3)nc(N3CCOCC3)n2)ccc1OC(=O)c1ccco1 | 13.6
3 | COc1ccccc1N1CCN(C(=O)C(C)N(c2ccccc2)S(C)(=O)=O)CC1 (stereo not shown) | 5.64
4 | CCCC(=O)Nc1ccc(N2CCN(CC)CC2)c(Cl)c1.Cl | -47.8
5 | CCOC(=O)Cn1c(CN2CCN(C(=O)c3ccco3)CC2)nc2c1c(=O)n(C)c(=O)n2C | -13.3
6 | CCc1cc(=O)oc2cc(C)cc(OCC(=O)N3CCC(C(=O)NC(C)C)(c4ccccc4)CC3)c12 | -43.6
7 | CCc1ccc2c(COC(=O)C3CSC4(C)CCC(=O)N34)cc(=O)oc2c1 (stereo not shown) | -61.1
8 | CCN1C(=O)/C(=C/c2cnn(CC)c2C)SC1=S | 5.73
9 | Cc1cccn2c(=O)c3cc(C(=O)N(C)C)n(C)c3nc12 | 2.7
10 | COc1ccccc1N1CCN(Cc2ccco2)CC1.O=C(O)C(=O)O | -26.4
11 | CC(C)(C)c1ccc(OCC(O)CN2CCOCC2)cc1 (stereo not shown) | -3.19
12 | Cn1c(=O)cc(N2CCCCC2)[nH]c1=O | 9.92
13 | O=C(Nc1ccccc1N1CCN(C(=O)c2ccccc2)CC1)c1ccc2c(c1)OCO2 | -60.7
14 | CSc1ccc(CN(C)CC(=O)NC(C)c2ccccc2)cc1 (stereo not shown) | -83.9
15 | CCCOc1ccc(NC2=CC(=O)CC(C)(C)C2)cc1 | 1.89
16 | CCc1nc(NCCCn2ccnc2)c2oc3ccccc3c2n1.Cl | -56.1
17 | O=C1c2ccccc2C(=O)N1COc1ccc(S(=O)(=O)N2CCOCC2)cc1[N+](=O)[O-] | -22.8
18 | COc1ccc(C(CNC(=O)c2cc3ccccc3cc2OC)N2CCCC2)cc1 (stereo not shown) | -67.5
19 | Cc1ccccc1CN(c1ccc(C(=O)NCc2ccccn2)cc1)S(C)(=O)=O | -35.4
20 | O=C(Nc1ccccc1[N+](=O)[O-])c1ccc(S(=O)(=O)N2CCCC2)cc1 | 1.84
21 | CN(C)C/C=C(\c1ccc(Br)cc1)c1cccnc1.Cl.O | -63.7
22 | CCO[C@H]1OC(C(=O)Nc2ccccc2)=C[C@@H](c2coc3ccccc3c2=O)[C@@H]1CCCO | -28.5
23 | COc1ccc(S(=O)(=O)N2CCN(C(=O)c3c(C)nn(-c4ccccc4)c3Cl)CC2)cc1 | -19.4
24 | O=C(CC1SC(=O)N(c2ccccc2)C1=O)Nc1cccc2ccccc12 (stereo not shown) | 11.7
25 | CCS(=O)(=O)NCC(c1cccnc1)N1CCN(c2ccccc2OC)CC1 (stereo not shown) | 0.421

Row | SMILES | hERG current change (%, negative = inhibition) at 10uM [%]
26 | COc1ccc(NC(=O)CN2CCN(C(=O)c3ccco3)CC2)c(OC)c1 | -37.4
27 | CCc1cc(=O)oc2c(C)c(OCC(=O)NCCN3CCOCC3)ccc12 | -0.348
28 | CCOc1ccc(CCNC(=O)Cn2c(-c3nonc3N)nc3ccccc32)cc1OCC | -3.72
29 | CC1CN(CCCCOc2cccc(Oc3ccccc3)c2)CC(C)O1.O=C(O)C(=O)O (stereo not shown) | -35.9
30 | CC(=O)N1CCN(C(=O)COc2ccc(Br)cc2)CC1 | -17.8
31 | COCc1ccc(CN2CCc3c([nH]c4ccccc34)C2CC(C)C)o1 (stereo not shown) | -58.7
32 | COc1ccc(CCNCC(O)COc2ccc(OC)cc2C(C)(C)C)cc1 (stereo not shown) | -38.8
33 | CN(Cc1cccs1)C(=O)c1ccc(S(=O)(=O)NCc2ccco2)cc1 | -54.2
34 | COc1ccc(-c2noc3c2-c2nc(-c4ccc(Cl)cc4)sc2CC3)cc1 | 9.5
35 | Cc1ccc(NC(=O)CCC(=O)N/N=C/c2coc3ccccc3c2=O)cc1 | 0.733
36 | CC(C)(C)c1cc(C(=O)NCCCn2ccnc2)cc(C(C)(C)C)c1.Cl | 13.1
37 | CC(Sc1nnc(-c2cccnc2)o1)C(=O)NC1CCCCC1 (stereo not shown) | 14.9
38 | O=C(NCCn1cccn1)c1ccc(OC2CCN(CCc3ccccc3)CC2)cc1 | -41.3
39 | O=C(Nc1ccccc1Cl)C1(c2ccccc2)CC1(Cl)Cl (stereo not shown) | -0.213
40 | CC(=O)C1=C(O)C(=O)N(c2ccc(S(=O)(=O)Nc3nccs3)cc2)C1c1ccc([N+](=O)[O-])cc1 (stereo not shown) | 10.6
41 | CCn1c(SCc2cccc(F)c2)nnc1-c1ccncc1 | -8.82
42 | O=C(O)c1cc(S(=O)(=O)N2CCCCCC2)ccc1Cl | 20
43 | O=c1[nH]c2cc3c(cc2cc1CN(Cc1cccnc1)Cc1nnnn1Cc1ccco1)OCCO3 | -4.69
44 | CCO[C@@H]1OC(C(=O)NCc2nc3ccccc3[nH]2)=C[C@H](c2cn(C(C)=O)c3ccccc23)[C@H]1CCCO | -67.2
45 | COc1ccccc1N1CCN(Cc2ccc(SC)cc2)CC1.O=C(O)C(=O)O | -72.9
46 | COc1cccc(CN2CCNC(=O)C2CC(=O)NCCc2ccccn2)c1 (stereo not shown) | 9.8
47 | CC1=CC(=O)OC1Cc1ccncc1 (stereo not shown) | 11.3
48 | COc1cc2[nH]c(=S)n(Cc3ccccc3)c(=O)c2cc1OC | 11.4
49 | COC(=O)C1=CN(CC2CCCO2)C=C(C(=O)OC)C1c1ccccc1C(F)(F)F (stereo not shown) | 8.49
50 | Cc1ccc(C2=NCCn3c2c2ccc([N+](=O)[O-])cc2[n+]3[O-])cc1 | -7.51

Row | SMILES | hERG current change (%, negative = inhibition) at 10uM [%]
51 | CC1=C/C(=C(/c2ccc(O)c(C)c2)c2ccccc2S(=O)(=O)[O-])C=CC1=O.[Na+] | 3.9
52 | O=C(CCNC(=O)c1ccc([N+](=O)[O-])cc1)Nc1ccc(Cl)c(S(=O)(=O)N2CCOCC2)c1 | -66.2
53 | Cc1cccc2c1-c1sc(C(=O)Nc3ccccc3N3CCN(C)CC3)cc1CO2 | -13.4
54 | CCn1c(/C=C/Nc2ccccc2)[n+](CC)c2ccc(C(=O)OCC(F)(F)F)cc21.[I-] | -81.6
55 | CN1CCN(C(=O)C2CCCN(S(=O)(=O)c3ccc(Br)cc3)C2)CC1 (stereo not shown) | -5.87
56 | O=C(c1ccc2c(=O)n3c(nc2c1)CCCCC3)N1CCCCC1 | 17.5
57 | Cc1ccc(Cn2c(=N)n(CC(O)c3ccco3)c3ccccc32)cc1.Cl (stereo not shown) | -64.5
58 | CCCCOc1ccc(C(=O)NCC(=O)OC2CCOC2=O)cc1 (stereo not shown) | 4.84
59 | C=CCn1cccc(C(=O)Nc2ccc(C)c(Cl)c2)c1=O | 10
60 | O=C(CSc1nnc(-c2ccncc2)n1Cc1ccco1)c1ccc(Cl)cc1 | -46
61 | CCOC(=O)C1CCN(C(=O)COc2ccc(Cl)cc2Cl)CC1 | -40.7
62 | COc1cc(OC)cc(C(=O)N2CCC(C(=O)c3ccc(F)cc3)CC2)c1 | -30.8
63 | Cc1ccc2c(c1)N(CCC(=O)NCCCN1CCCC1)C(=O)C(C)O2 (stereo not shown) | 22.4
64 | CCCCc1nc2ccccc2n1Cc1nnc2n1-c1ccccc1SC2 | -63
65 | CCCCc1cc(=O)oc2cc(C)cc(O)c12 | -17.2
66 | Cc1ccccc1NC(=O)Cc1cn(C)c2ccccc12 | 15.1
67 | C=CCc1c(C)nc(C)nc1N/N=C/c1ccc([N+](=O)[O-])cc1.Cl | -56.3
68 | CCc1nc2ccc(C(=O)NCCCN3CCN(c4ccccc4F)CC3)cc2nc1CC | -49.8
69 | O=C(c1ccc(Cl)c(S(=O)(=O)NCc2ccccc2)c1)N1CCN(c2ccccn2)CC1 | -50.3
70 | Cc1cc(C)c2nc(C)cc(Nc3ccc(C(=O)N4CCOCC4)cc3)c2c1 | -43.8
71 | O=C(C1CCN(C2CCN(Cc3ccc4cc(F)ccc4n3)CC2)CC1)N1CCCC1 | -77.3
72 | O=C(COC(=O)c1cccc(S(=O)(=O)N2CCOCC2)c1)Nc1ncc(Cl)cc1Cl | -13.4
73 | CC(=O)Nc1ccc(S(=O)(=O)NC2=C(N3CCN(C)CC3)C(=O)c3ccccc3C2=O)cc1 | -0.763
74 | COc1ccc(NC(=O)CSc2nnc(C3CCCCC3)n2N)cc1OC | 21.9
75 | CCCCn1c(SCC(=O)N2CCC(C(=O)OCC)CC2)nc2cc(S(N)(=O)=O)ccc21 | -70.7

Row | SMILES | hERG current change (%, negative = inhibition) at 10uM [%]
76 | O=C(COC(=O)c1cccc(S(=O)(=O)N2CCc3ccccc32)c1)NCc1ccco1 | 21.5
77 | CC(=O)c1ccc(NC(=O)CN(C)CC(=O)Nc2cccc(F)c2)cc1 | -18.5
78 | O=C(N/N=C/c1cc(Br)cc(Br)c1O)c1ccncc1 | 15.6
79 | O=C(CCCC(=O)N(c1ccc2c(c1)OCCO2)C(C(=O)NC1CCCCC1)c1ccc(F)cc1)Nc1ccccn1 (stereo not shown) | 10
80 | COc1ccc(N2CCN(CCCNC(=O)C3CCCN(S(=O)(=O)c4c(C)n[nH]c4C)C3)CC2)cc1 (stereo not shown) | 8.03
81 | CC(C)(C)NC(=O)C(=O)NNC(=O)c1cccc(F)c1 | 18.1
82 | O=C(NCc1ccncc1)Nc1cc(Cl)ccc1Cl | -8.6
83 | O=C(Nc1ccccc1N1CCCC1)c1ccc([N+](=O)[O-])cc1Cl | -21.5
84 | CCC(=O)N1CC(=O)Nc2ccc(Br)cc2C1c1ccccc1 (stereo not shown) | -11.6
85 | CN1C(=O)c2c(sc3c2CC(C)(C)SC3)N2CCN=C12.Cl | -72.6
86 | O=S(=O)(Nc1cccc(F)c1)c1cccc2nsnc12 | 3.21
87 | CC(=O)N(Cc1ccc(Br)cc1)c1cccc(C)c1C | 3.64
88 | COc1ccccc1CC(=O)N1CCOCC1 | 21
89 | C=CCN(c1ccccc1)S(=O)(=O)c1cc(C(=O)NC2=NCCS2)ccc1Cl | 63.3
90 | O=C(Cc1ccccc1)N/N=C/c1ccccc1Cl | 2.14
91 | Cc1cc(C)cc(C(=O)Nc2ccc(N3CCN(S(C)(=O)=O)CC3)cc2)c1 | 15.7
92 | Cc1ccc(C)c(NC(=O)CN(C)C(=O)[C@@H](NC(=O)c2ccc(C(C)(C)C)cc2)C(C)C)c1 | -16.5
93 | COc1ccc(-c2cc(-c3ccccc3)no2)cc1 | 9.77
94 | COc1ccccc1N1CCN(C(CNS(=O)(=O)c2ccc(C)cc2)c2cccnc2)CC1 (stereo not shown) | -38.9
95 | Cc1cc(N2CCN(C(=O)Nc3ccc(F)cc3F)CC2)c2ccccc2n1 | -72.2
96 | O=C(Nc1ccc(C(=O)N2CCCC2)cc1)c1ccccc1F | -4.82
97 | CCOC(=O)c1ccc(NC(=O)COc2ccccc2OC)cc1 | 2.1
98 | c1cncc(CNc2ncnc3ccc(-c4ccoc4)cc23)c1 | -71.4
99 | Cc1c(C(=O)NCC2CCCO2)sc2nc(-c3ccc(F)cc3)cn12 (stereo not shown) | -29.7
100 | CC(Oc1ccccc1)C(=O)N1CCN(c2ccc(N3CCOCC3)nn2)CC1 (stereo not shown) | -3.79
